Measured values as given in the supplement of paper PMC8728848.
The full list was thinned out, with the strongest signals kept by preference.

Tests used:
Assay in all cases: glycan array binding signal (z-score within array); higher = stronger binding
Settings in all cases: glycan notation: IUPAC condensed, linker removed
[1] = molecular target: Fuc(a1-2)Gal(b1-3)[Fuc(a1-4)]GlcNAc(b1-2)Man(a1-3)[Fuc(a1-2)Gal(b1-3)[Fuc(a1-4)]GlcNAc(b1-2)Man(a1-3)]Man(b1-4)GlcNAc(b1-4)GlcNAc
Summary of the method: (§1)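 Negative Z-scores can be read as non-binding. The Z-score is calculated within each array and then averaged across arrays of one protein sequence at different concentrations or buffers and across linkers. Arrays, 3228 in all, were curated from the Consortium for Functional Glycomics database and kept only where the protein sequence was available.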

Fuc(a1-2)Gal(b1-4)Glc = molecular target: Fuc(a1-2)Gal(b1-4)Glc
Summary of the method: as §1

[2] = molecular target: Fuc(a1-2)Gal(b1-4)GlcNAc(b1-2)[Fuc(a1-2)Gal(b1-4)GlcNAc(b1-4)]Man(a1-3)[Fuc(a1-2)Gal(b1-4)GlcNAc(b1-2)Man(a1-6)]Man(b1-4)GlcNAc(b1-4)GlcNAc
Summary of the method: as §1

[3] = molecular target: Fuc(a1-2)Gal(b1-4)GlcNAc(b1-6)GalNAc
Summary of the method: as §1

[4] = molecular target: Fuc(a1-2)Gal(b1-4)[Fuc(a1-3)]GlcNAc(b1-2)Man(a1-3)[Fuc(a1-2)Gal(b1-4)[Fuc(a1-3)]GlcNAc(b1-2)Man(a1-6)]Man(b1-4)GlcNAc(b1-4)[Fuc(a1-6)]GlcNAc
Summary of the method: as §1

[5] = molecular target: Fuc(a1-2)[Gal(a1-3)]Gal(b1-3)GlcNAc(b1-2)Man(a1-3)[Fuc(a1-2)[Gal(a1-3)]Gal(b1-3)GlcNAc(b1-2)Man(a1-6)]Man(b1-4)GlcNAc(b1-4)GlcNAc
Summary of the method: as §1

[6] = molecular target: Fuc(a1-2)[Gal(a1-3)]Gal(b1-4)GlcNAc(b1-2)Man
Summary of the method: as §1

Fuc(a1-3)GlcNAc = molecular target: Fuc(a1-3)GlcNAc
Summary of the method: as §1

[7] = molecular target: Fuc(a1-3)[Gal3S(b1-4)]GlcNAc6S
Summary of the method: as §1

Fuc(b1-3)GlcNAc = molecular target: Fuc(b1-3)GlcNAc
Summary of the method: as §1

[8] = molecular target: Gal(a1-3)Gal(b1-4)GlcNAc(b1-2)Man(a1-3)[Gal(a1-3)Gal(b1-4)GlcNAc(b1-2)Man(a1-6)]Man(b1-4)GlcNAc(b1-4)GlcNAc
Summary of the method: as §1

Gal(a1-3)GalNAc = molecular target: Gal(a1-3)GalNAc
Summary of the method: as §1

[9] = molecular target: Gal(a1-4)Gal(b1-3)GlcNAc(b1-2)Man(a1-3)[Gal(a1-4)Gal(b1-3)GlcNAc(b1-2)Man(a1-6)]Man(b1-4)GlcNAc(b1-4)GlcNAc
Summary of the method: as §1

Gal(a1-4)Gal(b1-4)GlcNAc = molecular target: Gal(a1-4)Gal(b1-4)GlcNAc
Summary of the method: as §1

[10] = molecular target: Gal(a1-4)Gal(b1-4)GlcNAc(b1-2)Man(a1-3)[Gal(a1-4)Gal(b1-4)GlcNAc(b1-2)Man(a1-6)]Man(b1-4)GlcNAc(b1-4)GlcNAc
Summary of the method: as §1

[11] = molecular target: Gal(a1-4)Gal(b1-4)GlcNAc(b1-3)Gal(b1-4)Glc
Summary of the method: as §1

Gal(a1-6)Glc = molecular target: Gal(a1-6)Glc
Summary of the method: as §1

Gal(b1-2)Gal = molecular target: Gal(b1-2)Gal
Summary of the method: as §1

Gal(b1-3)Gal(b1-4)GlcNAc = molecular target: Gal(b1-3)Gal(b1-4)GlcNAc
Summary of the method: as §1

[12] = molecular target: Gal(b1-3)GalNAc(a1-3)[Fuc(a1-2)]Gal(b1-4)Glc
Summary of the method: as §1

[13] = molecular target: Gal(b1-3)GalNAc(a1-3)[Fuc(a1-2)]Gal(b1-4)GlcNAc
Summary of the method: as §1

[14] = molecular target: Gal(b1-3)GalNAc(b1-4)Gal(b1-4)Glc
Summary of the method: as §1

[15] = molecular target: Gal(b1-3)GlcNAc(b1-3)Gal(b1-4)GlcNAc(b1-6)[Gal(b1-3)GlcNAc(b1-3)]Gal(b1-4)Glc
Summary of the method: as §1

[16] = molecular target: Gal(b1-3)[Fuc(a1-4)]GlcNAc(b1-2)Man
Summary of the method: as §1

Gal(b1-4)GlcNAc(b1-2)Man = molecular target: Gal(b1-4)GlcNAc(b1-2)Man
Summary of the method: as §1

[17] = molecular target: Gal(b1-4)GlcNAc(b1-2)[Gal(b1-4)GlcNAc(b1-6)]Man(a1-6)[Gal(b1-4)GlcNAc(b1-2)Man(a1-3)]Man(b1-4)GlcNAc(b1-4)GlcNAc
Summary of the method: as §1

[18] = molecular target: Gal(b1-4)GlcNAc(b1-3)Gal(b1-3)GlcNAc
Summary of the method: as §1

[19] = molecular target: Gal(b1-4)GlcNAc(b1-3)Gal(b1-4)GlcNAc(b1-3)Gal(b1-4)GlcNAc(b1-3)Gal(b1-4)GlcNAc(b1-2)Man(a1-3)[Gal(b1-4)GlcNAc(b1-3)Gal(b1-4)GlcNAc(b1-3)Gal(b1-4)GlcNAc(b1-3)Gal(b1-4)GlcNAc(b1-2)Man(a1-6)]Man(b1-4)GlcNAc(b1-4)GlcNAc
Summary of the method: as §1

Gal3S6S(b1-4)GlcNAc = molecular target: Gal3S6S(b1-4)GlcNAc
Summary of the method: as §1

[20] = molecular target: GalNAc(b1-3)Gal(a1-4)Gal(b1-4)GlcNAc
Summary of the method: as §1

GalNAc(b1-4)GlcNAc = molecular target: GalNAc(b1-4)GlcNAc
Summary of the method: as §1

GalNAc3S(b1-4)GlcNAc = molecular target: GalNAc3S(b1-4)GlcNAc
Summary of the method: as §1

Glc(a1-6)Glc(a1-6)Glc = molecular target: Glc(a1-6)Glc(a1-6)Glc
Summary of the method: as §1

[21] = molecular target: GlcNAc(a1-4)Gal(b1-3)GlcNAc
Summary of the method: as §1

[22] = molecular target: GlcNAc(a1-4)Gal(b1-4)GalNAc
Summary of the method: as §1

[23] = molecular target: GlcNAc(b1-3)Gal(b1-4)GlcNAc(b1-3)Gal(b1-4)GlcNAc(b1-2)Man(a1-3)[GlcNAc(b1-3)Gal(b1-4)GlcNAc(b1-3)Gal(b1-4)GlcNAc(b1-2)Man(a1-6)]Man(b1-4)GlcNAc(b1-4)[Fuc(a1-6)]GlcNAc
Summary of the method: as §1

GlcNAc(b1-3)Man = molecular target: GlcNAc(b1-3)Man
Summary of the method: as §1

[24] = molecular target: GlcNAc(b1-4)Gal(b1-4)GlcNAc
Summary of the method: as §1

[25] = molecular target: Man(a1-3)[Man(a1-6)]Man(a1-6)[Man(a1-3)]Man
Summary of the method: as §1

Man(b1-4)GlcNAc = molecular target: Man(b1-4)GlcNAc
Summary of the method: as §1

[26] = molecular target: Neu5Ac(a2-3)Gal(b1-3)GlcNAc(b1-4)Gal(b1-4)Glc
Summary of the method: as §1

[27] = molecular target: Neu5Ac(a2-3)Gal(b1-4)GlcNAc(b1-2)[Neu5Ac(a2-3)Gal(b1-4)GlcNAc(b1-4)]Man(a1-3)[GlcNAc(b1-4)][Neu5Ac(a2-3)Gal(b1-4)GlcNAc(b1-4)Man(a1-6)]Man(b1-4)GlcNAc(b1-4)GlcNAc
Summary of the method: as §1

[28] = molecular target: Neu5Ac(a2-3)Gal(b1-4)GlcNAc(b1-3)Gal
Summary of the method: as §1

[29] = molecular target: Neu5Ac(a2-3)Gal(b1-4)GlcNAc6S
Summary of the method: as §1

[30] = molecular target: Neu5Ac(a2-3)Gal(b1-4)[Fuc(a1-3)]GlcNAc6S
Summary of the method: as §1

[31] = molecular target: Neu5Ac(a2-6)Gal(b1-4)GlcNAc(b1-2)Man(a1-3)Man(b1-4)GlcNAc(b1-4)GlcNAc
Summary of the method: as §1

[32] = molecular target: Neu5Ac(a2-6)Gal(b1-4)GlcNAc(b1-2)Man(a1-3)[Gal(b1-4)GlcNAc(b1-2)Man(a1-6)]Man(b1-4)GlcNAc(b1-4)GlcNAc
Summary of the method: as §1

[33] = molecular target: Neu5Ac(a2-6)Gal(b1-4)GlcNAc(b1-2)[Neu5Ac(a2-6)Gal(b1-4)GlcNAc(b1-4)]Man(a1-3)[GlcNAc(b1-4)][Neu5Ac(a2-6)Gal(b1-4)GlcNAc(b1-2)[Neu5Ac(a2-6)Gal(b1-4)GlcNAc(b1-6)]Man(a1-6)]Man(b1-4)GlcNAc(b1-4)GlcNAc
Summary of the method: as §1

[34] = molecular target: Neu5Ac(a2-6)Gal(b1-4)GlcNAc(b1-2)[Neu5Ac(a2-6)Gal(b1-4)GlcNAc(b1-6)]Man(a1-6)[Neu5Ac(a2-6)Gal(b1-4)GlcNAc(b1-2)Man(a1-3)][GlcNAc(b1-4)]Man(b1-4)GlcNAc(b1-4)GlcNAc
Summary of the method: as §1

[35] = molecular target: Neu5Ac(a2-6)Gal(b1-4)GlcNAc(b1-3)Gal(b1-4)GlcNAc(b1-6)[Gal(b1-3)]GalNAc
Summary of the method: as §1

[36] = molecular target: Neu5Ac(a2-8)Neu5Ac(a2-3)Gal(b1-4)Glc
Summary of the method: as §1

[37] = molecular target: Neu5Gc(a2-3)Gal(b1-3)[Fuc(a1-4)]GlcNAc
Summary of the method: as §1

[38] = molecular target: Neu5Gc(a2-3)Gal(b1-4)GlcNAc(b1-3)Gal(b1-4)GlcNAc(b1-2)Man(a1-3)[Neu5Gc(a2-3)Gal(b1-4)GlcNAc(b1-3)Gal(b1-4)GlcNAc(b1-2)Man(a1-6)]Man(b1-4)GlcNAc(b1-4)GlcNAc
Summary of the method: as §1

Neu5Gc(a2-6)GalNAc = molecular target: Neu5Gc(a2-6)GalNAc
Summary of the method: as §1

B1: Epa6 (Candida glabrata), Q6DTM7_CANGB (protein)
chain: MGSSHHHHHHSSGLVPRGSHMKDDYSSSLSNNNLGWTDPTEFPLGCSPNVTTPKNGLSMELYSYDYLKSGSNPCWDAAYLDPNYPRTGYKSHRLLAKVENVAGNINFYYHAPMGCTSLFDTLPQAYNYRTPLTMTNFTMLLYGYFKPKVTGYHTFTISADDLLFVNFGAGNAFDCCKRESSADDFGNYQAYAVWGSQTAKDDLTVHLDAGLYYPIRIFFNNRDNDGALSLTLKTESDPNPVIDFSDYFYSFDDTKDGCPGLVSYDTS
Q: Which results are given for B1?
A: glycan array binding signal (z-score) [1]: -0.229; glycan array binding signal (z-score) (Fuc(a1-2)Gal(b1-4)Glc): -0.123; glycan array binding signal (z-score) [2]: -0.318; glycan array binding signal (z-score) [3]: -0.062; glycan array binding signal (z-score) [4]: -0.257; glycan array binding signal (z-score) [5]: 0.454; glycan array binding signal (z-score) [6]: 0.197; glycan array binding signal (z-score) (Fuc(a1-3)GlcNAc): -0.304; glycan array binding signal (z-score) [7]: -0.263; glycan array binding signal (z-score) (Fuc(b1-3)GlcNAc): -0.331; glycan array binding signal (z-score) [8]: 3.7; glycan array binding signal (z-score) (Gal(a1-3)GalNAc): 4.17; glycan array binding signal (z-score) [9]: 6.23; glycan array binding signal (z-score) (Gal(a1-4)Gal(b1-4)GlcNAc): 4.65; glycan array binding signal (z-score) [10]: 4.02; glycan array binding signal (z-score) [11]: 4.42; glycan array binding signal (z-score) (Gal(a1-6)Glc): 8.63; glycan array binding signal (z-score) (Gal(b1-2)Gal): 6.14; glycan array binding signal (z-score) (Gal(b1-3)Gal(b1-4)GlcNAc): 10; glycan array binding signal (z-score) [12]: 4.95; glycan array binding signal (z-score) [13]: 5.98; glycan array binding signal (z-score) [14]: 3.9; glycan array binding signal (z-score) [15]: 0.257; glycan array binding signal (z-score) [16]: -0.112; glycan array binding signal (z-score) (Gal(b1-4)GlcNAc(b1-2)Man): -0.283; glycan array binding signal (z-score) [17]: -0.198; glycan array binding signal (z-score) [18]: -0.26; glycan array binding signal (z-score) [19]: 0.07; glycan array binding signal (z-score) (Gal3S6S(b1-4)GlcNAc): -0.306; glycan array binding signal (z-score) [20]: -0.126; glycan array binding signal (z-score) (GalNAc(b1-4)GlcNAc): -0.234; glycan array binding signal (z-score) (GalNAc3S(b1-4)GlcNAc): -0.313; glycan array binding signal (z-score) (Glc(a1-6)Glc(a1-6)Glc): -0.312; glycan array binding signal (z-score) [21]: -0.306; glycan array binding signal (z-score) [22]: -0.297; glycan array binding signal (z-score) [23]: -0.255; glycan array binding signal (z-score) (GlcNAc(b1-3)Man): -0.263; glycan array binding signal (z-score) [24]: -0.357; glycan array binding signal (z-score) [25]: -0.281; glycan array binding signal (z-score) (Man(b1-4)GlcNAc): -0.332; glycan array binding signal (z-score) [26]: -0.269; glycan array binding signal (z-score) [27]: -0.343; glycan array binding signal (z-score) [28]: -0.336; glycan array binding signal (z-score) [29]: -0.347; glycan array binding signal (z-score) [30]: -0.347; glycan array binding signal (z-score) [31]: -0.325; glycan array binding signal (z-score) [32]: -0.301; glycan array binding signal (z-score) [33]: -0.311; glycan array binding signal (z-score) [34]: -0.33; glycan array binding signal (z-score) [35]: 0.25; glycan array binding signal (z-score) [36]: -0.347; glycan array binding signal (z-score) [37]: -0.331; glycan array binding signal (z-score) [38]: -0.311; glycan array binding signal (z-score) (Neu5Gc(a2-6)GalNAc): -0.311
